This note sets out measurements from PubChem BioAssay (NCI).

Each structure is given as a SMILES string. The panel holds about 83,000 compounds, 20% with a hit somewhere; the sample as a whole holds those more often.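 Single-dose data. Exposure time 48 hours. Values below 10 considered active.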 Values without a mark were called inactive. Active and inactive are the calls of the source.

What all share (test): NCI-60 one-dose screen, 48 h (100 = growth as untreated, 0 = no growth, -100 = all killed)
What all share (conditions): 10 µM unless noted

The subject of experiment [1] is DU-145 prostate.
Experiment [2] relates to K-562 leukemia.
The subject of experiment [3] is MALME-3M melanoma.
Experiment [4] concerns MDA-MB-231 breast.
The subject of experiment [5] is RXF 393 renal.
Experiment [6] has as its system SF-268 CNS.
Experiment [7] concerns SF-295 CNS.
In experiment [8] the test system is SF-539 CNS.
The test system of experiment [9] is UACC-257 melanoma.
Experiment [10] deals with M14 melanoma.
In experiment [11] the test system is HCT-15 colon.
In experiment [12] the test system is HT29 colon.
In experiment [13] the test system is SNB-75 CNS.
Experiment [14] has as its system SNB-19 CNS.
The subject of experiment [15] is U251 CNS.
In experiment [16] the test system is PC-3 prostate.
The test system of experiment [17] is SK-MEL-5 melanoma.
Experiment [18] has as its system UACC-62 melanoma.
The subject of experiment [19] is LOX IMVI melanoma.
The subject of experiment [20] is SK-MEL-28 melanoma.

`c1cnc2[nH]cc(-c3csc(-c4cn(CCCN5CCOCC5)c5ccccc45)n3)c2c1`: the growth is 82% in [1]; 1.22% (active) in experiment [2]; 61.1% in [3]; 27.1% in [4]; 24.9% in [5]; 52.3% in experiment [6]. The growth was 16.7% in [7]; 52.9% in experiment [8]; 85% in experiment [9]; 14.5% in experiment [10]; 14% in experiment [11]; 7.69% (active) in experiment [12]. Further, the growth in [13] was 20.1%; in [14], 56.8%; in experiment [15], 32.9%; in experiment [16], 19.6%; in experiment [17], 38%; in experiment [18] it was 65.5%. Further, the growth was 30.6% in [19] and 65.3% in experiment [20].
Consider `CN(C)CCNC(=O)c1cccc(-c2cnc3ccc(-c4ccc5c(c4)OCO5)nn23)c1`, for which the growth is 66.5% in experiment [1]; 1.77% (active) in experiment [2]; 88.7% in [3]; 77.9% in [4]; 42.3% in experiment [5]; 76.7% in experiment [6]. The growth in experiment [7] was 106%; in [8], 66.9%; in experiment [9], 108%; in experiment [10], 67.7%; in [11], 46%; in experiment [12], 10.9%. Moreover, the growth in experiment [13] is 73.2%; in experiment [14] it was 84.3%; in experiment [15], 86.1%; in experiment [16] it was 61.5%; in [17] it was 90.8%; in experiment [18], 81.8%. For the same compound, the growth in experiment [19] is 20.7%; in experiment [20], 99.5%.
For the compound `C#Cc1cccc(Nc2ncnc3ccc(-c4cnc(N)nc4)cc23)c1`, the growth in experiment [1] is 18.9%; in [2], 53.2%; in [3], 9.03% (active); in experiment [4], 12.8%; in [5], -15.3% (active); in experiment [6], 32.7%. Besides, the growth in [7] is 26.2%; in experiment [8], 32.4%; in experiment [9] it was 80.7%; in experiment [10] it was 36.8%; in [11], 23.1%; in experiment [12], 48%. For the same compound, the growth in [13] was 6.34% (active); in experiment [14], 47.2%; in experiment [15], 54.7%; in experiment [16] it was 27.1%; in experiment [17] it was 32.7%; in [18], 24.8%. Besides, the growth in [19] is 22.2%; in [20] it was 38.1%.
Turning to `O=C(c1ccc(-c2nc(CSc3nc4ccccc4s3)no2)cc1)N1CCSCC1`, the growth in [1] is 81.9%; in experiment [2], 36.6%; in [3], 66.3%; in [4], 64.6%; in experiment [5] it was 110%; in [6], 77.1%. Moreover, the growth in experiment [7] is 40.6%; in [8], 80.3%; in [9] it was 35.7%; in experiment [10], 79.9%; in [11], 68.5%; in experiment [12], 40.8%. For the same compound, the growth is 91.9% in [13]; 87.7% in experiment [14]; 61.6% in experiment [15]; 63.5% in experiment [16]; 24.6% in experiment [17]; 59.9% in experiment [18]. Besides, the growth is 55.2% in [19] and 96.6% in [20].
Take `Cc1nnc(-n2c(O)cc(=O)n(-c3ccccc3)c2=S)nc1/C=C/c1ccc(N(C)C)cc1`: the growth was 73.7% in experiment [1]; 30.1% in [2]; 63.3% in [3]; 45.6% in experiment [4]; 83.3% in experiment [5]; 78.4% in experiment [6]. Moreover, the growth in experiment [7] is 62%; in experiment [8], 66%; in [9], 35.3%; in experiment [10], 49.8%; in experiment [11], 28.9%; in experiment [12] it was 24.3%. Further, the growth in experiment [13] is 17.3%; in [14] it was 59.8%; in experiment [15], 53.7%; in experiment [16] it was 67.1%; in [17], 60.6%; in [18], 11.7%. Besides, the growth in [19] was 18.8%; in experiment [20], 58.6%.
For `O=C(O)/C(=C\c1ccc(Cl)cc1)c1ccc(Cl)cc1`, the growth is 107% in [1]; 43.8% in [2]; 81.5% in experiment [3]; 92.9% in [4]; 78.8% in experiment [5]; 96.5% in [6]. Further, the growth in [7] is 118%; in [8], 95.2%; in [9], 85.8%; in [10] it was 95.8%; in experiment [11], 86.9%; in experiment [12], 93.6%. Besides, the growth was 74.2% in experiment [13]; 103% in experiment [14]; 91.9% in [15]; 89.8% in experiment [16]; 96.4% in experiment [17]; 94.3% in experiment [18]. Besides, the growth in experiment [19] was 95.2%; in experiment [20] it was 95.9%.
In the case of `CCCCN[C@H]1CC[C@@]2(C)[C@@H](CC[C@@]3(C)[C@H]2[C@H](O)C[C@H]2/C(=C(\CCC=C(C)C)C(=O)OC)[C@@H](OC(C)=O)C[C@@]23C)[C@@H]1C`, the growth in experiment [1] was 112%; in experiment [2] it was 30.5%; in [3] it was 96.9%; in experiment [4], 114%; in experiment [5], 103%; in experiment [6], 100%. Further, the growth in experiment [7] is 99%; in experiment [8], 99.3%; in [9] it was 98.1%; in experiment [10] it was 96.2%; in experiment [11], 98.8%; in experiment [12], 95.7%. Also, the growth in experiment [13] is 82.9%; in experiment [14], 104%; in experiment [15] it was 98.2%; in experiment [16], 95.2%; in experiment [17] it was 93.7%; in [18] it was 95.5%. Also, the results for the growth in experiment [19] and in [20] were 97.9% and 93.4%, respectively.
As to `CCOC(=O)c1cn2ncnc(Oc3ccc(NC(=O)NC4CCCCC4)c(Cl)c3)c2c1C`, the growth in experiment [1] was 96%; in experiment [2], 82.6%; in [3], 58%; in [4], 58.2%; in experiment [5], 83.8%; in experiment [6] it was 84.9%. The growth in experiment [7] was 96.7%; in experiment [8], 51.2%; in experiment [9], 90%; in experiment [10], 83.9%; in experiment [11], 69.4%; in experiment [12], 81.6%. Moreover, the growth is 0.475% (active) in [13]; 66.1% in [14]; 49.3% in [15]; 67.7% in experiment [16]; 84.5% in experiment [17]; 80.4% in [18]. Besides, the growth in [19] is 54.9%; in experiment [20] it was 93.9%.
